Where two headings read alike, the source gives them in different places.

Holding throughout (parameters): species or system human, MV4-11 + K-562 + COLO205 + SK-N-BE2 + OVCAR-8
One experiment has as its system T1, DJA1.
T1 construct: gene DNAJA1
As to conditions: read-out: apparent Kd, n = 1.

For a further experiment, the system named is MAP2K1. To be noted: read-out: apparent Kd, n = 1.
A further experiment relates to PIM2. To be noted: read-out: apparent Kd; compound concentrations:100 nM and 1000 nM (sheet 'Samples'); n = 1.
Another experiment deals with STK26. As to conditions: read-out: apparent Kd; compound concentrations:100 nM and 1000 nM (sheet 'Samples'); n = 1.
For the next experiment, the system named is PRKD2. To be noted: read-out: apparent Kd; compound concentrations:100 nM and 1000 nM (sheet 'Samples'); n = 1.
A further experiment deals with PRKD3. To be noted: read-out: apparent Kd; compound concentrations:100 nM and 1000 nM (sheet 'Samples'); n = 1.
Another experiment relates to EGFR. As to conditions: read-out: apparent Kd; compound concentrations: 100 nM and 1000 nM (sheet 'Samples'), CATDS: 1; n = 1.
Another experiment relates to DDR2. As to conditions: read-out: apparent Kd; compound concentrations: 100 nM and 1000 nM (sheet 'Samples'), CATDS: 0.27583033516959499; n = 1.
The next experiment deals with PIP4K2C. As to conditions: read-out: apparent Kd; compound concentrations: 100 nM and 1000 nM (sheet 'Samples'), CATDS: 0.290600345689909; n = 1.
The subject of a further experiment is RIPK2. As to conditions: read-out: apparent Kd; compound concentrations: 100 nM and 1000 nM (sheet 'Samples'), CATDS: 0.517215300479827; n = 1.
The test system of another experiment is TGFBR1. To be noted: read-out: apparent Kd; compound concentrations:100 nM and 1000 nM (sheet 'Samples'); n = 1.
A further experiment has as its system DYRK1A. As to conditions: read-out: apparent Kd; compound concentrations: 100 nM and 1000 nM (sheet 'Samples'), CATDS: 0.12801866170396201; n = 1.
The subject of the next experiment is MAPK10. As to conditions: read-out: apparent Kd; compound concentrations: 100 nM and 1000 nM (sheet 'Samples'), CATDS: 0.199019247687024; n = 1.
In a further experiment the test system is MAPK11. To be noted: read-out: apparent Kd; compound concentrations: 100 nM and 1000 nM (sheet 'Samples'), CATDS: 0.17455940008728901; n = 1.
The subject of a further experiment is MAPK14. As to conditions: read-out: apparent Kd; compound concentrations: 100 nM and 1000 nM (sheet 'Samples'), CATDS: 0.87257547022931203; n = 1.
Another experiment deals with MAPK9. As to conditions: read-out: apparent Kd; compound concentrations: 100 nM and 1000 nM (sheet 'Samples'), CATDS: 0.189062450586059; n = 1.
The test system of another experiment is DYNC1LI1. As to conditions: read-out: apparent Kd, compound concentrations: 100 nM and 1000 nM (sheet 'Samples'), n = 1.
The next experiment concerns GSK3A. As to conditions: read-out: apparent Kd, compound concentrations: 100 nM and 1000 nM (sheet 'Samples'), n = 1.
The next experiment deals with GSK3B. As to conditions: read-out: apparent Kd, compound concentrations: 100 nM and 1000 nM (sheet 'Samples'), n = 1.
The next experiment has as its system MYLK3. As to conditions: read-out: apparent Kd; compound concentrations: 100 nM and 1000 nM (sheet 'Samples'), CATDS: 9.6792260241437694E-2; n = 1.
In another experiment the test system is PIK3CD. As to conditions: read-out: apparent Kd; compound concentrations: 100 nM and 1000 nM (sheet 'Samples'), CATDS: 0.44284718560289399; n = 1.
Another experiment deals with PRKCD. To be noted: read-out: apparent Kd; compound concentrations: 100 nM and 1000 nM (sheet 'Samples'), CATDS: 9.5557824797396607E-2; n = 1.
A further experiment concerns PRKCQ. To be noted: read-out: apparent Kd; compound concentrations: 100 nM and 1000 nM (sheet 'Samples'), CATDS: 0.104256233520078; n = 1.
A further experiment has as its system IRAK4. To be noted: read-out: apparent Kd; compound concentrations: 100 nM and 1000 nM (sheet 'Samples'), CATDS: 6.7100435979899897E-2; n = 1.
In the next experiment the test system is MAP3K2. As to conditions: read-out: apparent Kd; compound concentrations: 100 nM and 1000 nM (sheet 'Samples'), CATDS: 7.9900498504471701E-2; n = 1.
The subject of a further experiment is STK3. To be noted: read-out: apparent Kd; compound concentrations: 100 nM and 1000 nM (sheet 'Samples'), CATDS: 7.3483496844903004E-2; n = 1.
For a further experiment, the system named is STK4. As to conditions: read-out: apparent Kd; compound concentrations: 100 nM and 1000 nM (sheet 'Samples'), CATDS: 6.4981472702296803E-2; n = 1.
The subject of another experiment is TAOK1. To be noted: read-out: apparent Kd; compound concentrations: 100 nM and 1000 nM (sheet 'Samples'), CATDS: 0.10465573180823801; n = 1.
The next experiment has as its system TAOK3. As to conditions: read-out: apparent Kd; compound concentrations: 100 nM and 1000 nM (sheet 'Samples'), CATDS: 8.7598902274653806E-2; n = 1.
The subject of another experiment is TNK2. To be noted: read-out: apparent Kd; compound concentrations: 100 nM and 1000 nM (sheet 'Samples'), CATDS: 8.6765119114313102E-2; n = 1.
A further experiment concerns TUBB6. To be noted: read-out: apparent Kd; compound concentrations: 100 nM and 1000 nM (sheet 'Samples'), CATDS: 7.2898721054062393E-2; n = 1.
In the next experiment the test system is WEE1. To be noted: read-out: apparent Kd; compound concentrations: 100 nM and 1000 nM (sheet 'Samples'), CATDS: 6.8522632580167595E-2; n = 1.
The test system of a further experiment is PDXK. To be noted: read-out: apparent Kd; compound concentrations: 100 nM and 1000 nM (sheet 'Samples'), CATDS: 0.22598902737403401; n = 1.
For another experiment, the system named is PIK3CB. To be noted: read-out: apparent Kd; compound concentrations: 100 nM and 1000 nM (sheet 'Samples'), CATDS: 0.79841434313068305; n = 1.
The test system of a further experiment is DHCR24. As to conditions: read-out: apparent Kd; compound concentrations: 100 nM and 1000 nM (sheet 'Samples'), CATDS: 0.35595473001681699; n = 1.
A further experiment deals with EIF5B. To be noted: read-out: apparent Kd; compound concentrations: 100 nM and 1000 nM (sheet 'Samples'), CATDS: 0.317916944834297; n = 1.
The test system of a further experiment is TOP2B. As to conditions: read-out: apparent Kd; compound concentrations: 100 nM and 1000 nM (sheet 'Samples'), CATDS: 0.32838798877743502; n = 1.
Where [1] appears, read: compound concentrations:100 nM and 1000 nM (sheet 'Samples').

With `O=C1NC(=O)C(c2ccccc2)=C1Nc1cccc(O)c1` [SB-390534], the potency estimated from few doses in the experiment on DJA1 (setting [1]) was 1350 nM; in the experiment with MAP2K1 (setting [1]), 1510 nM; with PIM2 it was 2120 nM; in the experiment on STK26 it was 1580 nM.
As for `Cc1cccc(-c2nc(Nc3ccc4ncsc4c3)c3ccccc3n2)n1` [GW867588X], the potency estimated from few doses in the experiment with DJA1 (setting [1]) is 134 nM; in the experiment with PRKD2 it was 37.5 nM; in the experiment with PRKD3 it was 74.8 nM.
In the case of `CCNC(=O)O[C@H]1CN[C@H](C#Cc2cc3ncnc(Nc4ccc(OCc5cccc(F)c5)c(Cl)c4)c3s2)C1` [GSK192082A], the potency estimated from few doses with EGFR is 177 nM.
For `CNC(=O)c1cncc(/C=C/c2c(C)cccc2C)c1` [GW445012X], the potency estimated from few doses with DDR2 was 2060 nM; in the experiment on PIP4K2C it was 1800 nM; in the experiment on RIPK2, 587 nM.
Consider `Clc1ccc(-c2cc(-c3c[nH]nc3-c3ccccn3)ccn2)cc1` [GW681251X], for which the potency estimated from few doses is 843 nM in the experiment with DJA1 (setting [1]) and 856 nM in the experiment on TGFBR1.
For the compound `CS(=O)(=O)CCN(CC#N)Cc1ccc(-c2ccc3ncnc(Nc4ccc(OCc5cccc(F)c5)c(Cl)c4)c3c2)o1` [GW616030X], the potency estimated from few doses in the experiment on EGFR was 244 nM.
On the same count and under the same terms, then `O=C(O)C(F)(F)F.O=C(O[C@H]1CN[C@H](C#Cc2cc3ncnc(Nc4ccc5c(ccn5Cc5cc(F)ccc5F)c4)c3s2)C1)N1CCOCC1` [GSK259178A], with 277 nM.
For `C[C@H](CS(C)(=O)=O)Nc1ncc2cc(Oc3ccc(F)cc3F)c(=O)n(C)c2n1` [RO5043312-000], the potency estimated from few doses with DYRK1A was 1960 nM; in the experiment with MAPK10, 398 nM; with MAPK11 it was 583 nM; in the experiment on MAPK14 it was 10.8 nM; in the experiment on MAPK9, 460 nM.
With `Cn1cc(C2=C(c3cn(C)c4ccc(N)cc34)C(=O)NC2=O)c2ccccc21` [RO0317365-000], the potency estimated from few doses is 1120 nM with DJA1 (compound concentrations: 100 nM and 1000 nM (sheet 'Samples'), CATDS: 0.11913722870337901); 1880 nM in the experiment with DYNC1LI1 (CATDS: 9.8378875134037994E-2); 637 nM in the experiment with GSK3A (CATDS: 0.15388620061227101); 598 nM in the experiment on GSK3B (CATDS: 0.158803622599584); 1970 nM in the experiment on MYLK3; 113 nM in the experiment with PIK3CD. For the same compound, the potency estimated from few doses with PRKCD was 2060 nM; with PRKCQ, 1580 nM.
Consider `COc1ccc2c(c1)C(c1ccccc1Cl)=Nc1c(n[nH]c1C)N2` [RO0281498-000], for which the potency estimated from few doses in the experiment on DYNC1LI1 (CATDS: 8.5515201932316404E-2) was 1210 nM; with GSK3A (CATDS: 8.5763522680639803E-2) it was 1210 nM; in the experiment with GSK3B (CATDS: 7.6779937662019099E-2), 1500 nM; in the experiment on IRAK4 it was 2010 nM; in the experiment on MAP2K1 (compound concentrations: 100 nM and 1000 nM (sheet 'Samples'), CATDS: 6.4942175038997504E-2), 2180 nM; in the experiment with MAP3K2, 1380 nM. Further, the potency estimated from few doses in the experiment with STK3 was 1640 nM; with STK4, 2180 nM; in the experiment with TAOK1, 858 nM; with TAOK3, 1160 nM; in the experiment on TNK2, 1180 nM; with TUBB6, 1670 nM. Besides, the potency estimated from few doses in the experiment with WEE1 is 1920 nM.
Take `Cc1c(Cn2c3ccccc3n3c(=O)cc(N4CCOCC4)nc23)cccc1C(F)(F)F` [GSK2306394A]: the potency estimated from few doses in the experiment with DJA1 (compound concentrations: 100 nM and 1000 nM (sheet 'Samples'), CATDS: 0.30097601497631998) was 653 nM; with PDXK, 1920 nM; in the experiment on PIK3CB it was 66.7 nM.
Turning to `Cc1ccc(NC(=O)Nc2ccc(Cl)cc2)cc1-c1ccc(C(=O)Nc2ccncc2)cc1` [GSK1398472A], the potency estimated from few doses with DHCR24 was 1500 nM; with EIF5B it was 1880 nM; in the experiment with TOP2B it was 1750 nM.
Consider `Fc1cccc(COc2ccc(Nc3ncnc4sc(-c5ccco5)cc34)cc2Cl)c1` [GSK969786A], for which the potency estimated from few doses in the experiment on EGFR is 815 nM.

Values taken from PMC11062922 (Nature Chemical Biology, 2023).
